Where “and” joins values, the source holds several entries; their conditions need not be identical. Equal entries are not always repeated. Records with an inconclusive call do not appear. Entries that show only a call come without a potency. Where a structure was tested more than once in an assay, its records may differ in their call. Calls of active or inactive are those of the source. Calls come from the whole dose curve; as a rule, active = well fitted curve in the direction sought with a large enough effect; inconclusive = small, poorly fitted or top-dose-only effect, or another doubt; inactive = no such curve, though single readings can be large; an effect the other way counts as inactive or inconclusive.
Tests used:
[1] = target: Cytochrome P450 3A7 (Homo sapiens) (UniProt P24462); assay: Cytochrome P450 family 3 subfamily A member 7 (CYP3A7) small molecule antagonists: luciferase biochemical qHTS assay (AID 1963596); note: nearly all actives have a fitted effect of over 40% in size
Cytochrome P450 3A7 (Homo sapiens), sequence (P24462 whole entry, looked up): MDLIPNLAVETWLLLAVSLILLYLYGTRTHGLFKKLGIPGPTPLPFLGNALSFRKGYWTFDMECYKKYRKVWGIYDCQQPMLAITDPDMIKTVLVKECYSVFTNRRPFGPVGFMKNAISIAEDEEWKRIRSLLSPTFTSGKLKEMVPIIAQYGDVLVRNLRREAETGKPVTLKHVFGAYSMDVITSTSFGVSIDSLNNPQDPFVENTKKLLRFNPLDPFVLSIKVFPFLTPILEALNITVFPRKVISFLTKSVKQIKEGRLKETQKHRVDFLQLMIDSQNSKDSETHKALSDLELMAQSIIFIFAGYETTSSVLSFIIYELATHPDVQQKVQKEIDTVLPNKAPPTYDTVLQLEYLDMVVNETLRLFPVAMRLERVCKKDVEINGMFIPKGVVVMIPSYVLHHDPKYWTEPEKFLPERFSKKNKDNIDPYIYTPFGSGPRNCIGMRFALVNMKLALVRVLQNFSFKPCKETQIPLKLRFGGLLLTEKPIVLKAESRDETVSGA
Summary of the method: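 Compounds were screened in qHTS format for interference with CYP3A7 turnover of a proluciferin substrate. Reactions ran 1 h at room temperature after NADPH regeneration solution was added, then luciferin product was detected by luminescence.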

[2] = Viability qHTS for spleen associated tyrosine kinase inhibitor (SYKi) naive MV4-11 cells (AID 1963823); note: nearly all actives have a fitted effect of over 40% in size; note: potency is the fitted concentration of half-maximal effect
Summary of the method: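 CellTiter-Glo luminescence, 10 min room-temperature incubation, gave viability. Cells: naive MV4-11 (500/well), treated 72 hr at 37 C, 5% CO2.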

[3] = Viability qHTS for spleen associated tyrosine kinase inhibitor (SYKi) drug resistant MV4-11 cells (AID 1963824); note: nearly all actives have a fitted effect of over 35% in size; note: potency is the fitted concentration of half-maximal effect
Summary of the method: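 SYK inhibitor-resistant MV4-11 AML cells, 500 per well, added to predispensed compounds and incubated 72 hr at 37 C, 5% CO2. Viability measured by CellTiter-Glo luminescence after 10 min at room temperature.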

[4] = Quantitative highthroughput screen to assess conditional lethalithy of NOMO1 cells grown in Human Plasma-Like Medium with dialyzed fetal bovine serum (HPLM+ds) (AID 1963878); note: nearly all actives have a fitted effect of over 35% in size; note: potency is the fitted concentration of half-maximal effect
Summary of the method: (§1)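 Each medium arm—HPLM with 10% dialyzed FBS, or RPMI1640 with 5 mM glucose and 10% untreated or dialyzed FBS—was screened against an 11-point, 3-fold compound titration for 48 h at 37 °C, with CellTiter-Glo luminescence as endpoint.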

[5] = Quantitative highthroughput screen to assess conditional lethalithy of SEM cells grown in RPMI1640 with dialyzed fetal bovine serum (RPMI+ds) (AID 1963884); note: nearly all actives have a fitted effect of over 35% in size; note: potency is the fitted concentration of half-maximal effect; for Viability: series mostly up to about 46 µM
Summary of the method: as §1

[6] = Cellular viability qHTS for adrenocortical cancer (ACC) cell line SW-13 (AID 1963989); details: SW-13 ACC cells viability, CellTiter-Glo, 48 h; activity (max response): stronger effect = lower value; note: nearly all actives have a fitted effect of over 65% in size; note: potency is the fitted concentration of half-maximal effect;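 for activity (max response): cells grown in serum-free medium with ITS supplement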
Summary of the method: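 Viability was read as CellTiter-Glo luminescence after 48 h compound treatment (up to 46 uM final) of SW-13 cells grown serum-free; titration curves were fit with a four-parameter logistic model to give IC50 and efficacy.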

[7] = Cellular viability qHTS for adrenocortical cancer (ACC) cell line NCI-H295R (AID 1963990); note: nearly all actives have a fitted effect of over 60% in size; note: potency is the fitted concentration of half-maximal effect
Summary of the method: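 CellTiter-Glo ATP luminescence, read 48 h after compound addition, measured viability of NCI-H295R adrenocortical cells grown serum-free with ITS. Final concentrations spanned up to 46 uM. Data normalized to DMSO and doxorubicin, fitted for IC50 and maximal response.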

[8] = Quantitative highthroughput screen to assess conditional lethalithy of NOMO1 cells grown in RPMI1640 with dialyzed fetal bovine serum (RPMI+ds) (AID 1963877); note: nearly all actives have a fitted effect of over 30% in size; note: potency is the fitted concentration of half-maximal effect; for Viability: series mostly up to about 46 µM
Summary of the method: as §1

[9] = Quantitative highthroughput screen to assess conditional lethalithy of P12 Ichikawa cells grown in Human Plasma-Like Medium with dialyzed fetal bovine serum (HPLM+ds) (AID 1963879); details: Potency: viability; note: nearly all actives have a fitted effect of over 35% in size; note: potency is the fitted concentration of half-maximal effect; for Viability: series mostly up to about 46 µM
Summary of the method: as §1

[10] = Quantitative highthroughput screen to assess conditional lethalithy of P12 Ichikawa cells grown in RPMI1640 with dialyzed fetal bovine serum (RPMI+ds) (AID 1963880); details: Potency: P12-Ichikawa viability; note: nearly all actives have a fitted effect of over 35% in size; note: potency is the fitted concentration of half-maximal effect
Summary of the method: as §1

[11] = Quantitative highthroughput screen to assess conditional lethalithy of P12 Ichikawa cells grown in RPMI1640 with untreated serum (RPMI+s) (AID 1963881); details: Potency: viability; note: nearly all actives have a fitted effect of over 35% in size; note: potency is the fitted concentration of half-maximal effect; for Viability: series mostly up to about 46 µM
Summary of the method: as §1

[12] = Quantitative highthroughput screen to assess conditional lethalithy of SEM cells grown in Human Plasma-Like Medium with dialyzed fetal bovine serum (HPLM+ds) (AID 1963882); note: nearly all actives have a fitted effect of over 35% in size; note: potency is the fitted concentration of half-maximal effect; for Viability: series mostly up to about 46 µM
Summary of the method: as §1

[13] = Quantitative highthroughput screen to assess conditional lethalithy of SEM cells grown in RPMI1640 with unreated serum (RPMI+s) (AID 1963883); note: nearly all actives have a fitted effect of over 35% in size; note: potency is the fitted concentration of half-maximal effect
Summary of the method: as §1

SMILES	Potency [1]	Potency [2]	Potency [3]	Potency [4]	Potency [5]	activity (max response) [6]	Potency [7]	Potency [8]	Potency [9]	Potency [10]	Potency [11]	Potency [12]	Potency [13]	Potency [6]
Nc1ccn([C@H]2CC[C@@H](CO)O2)c(=O)n1	inactive	inactive	inactive	23500 nM (active)	7430 nM (active)	0.291% (inactive)	inactive							
O=C(OC1C[C@H]2CC[C@@H](C1)[N+]21CCCC1)C(O)(c1ccccc1)c1ccccc1 (some centres not stated)	inactive	inactive	inactive	inactive	inactive	-1.15% (inactive)	inactive	inactive	inactive	inactive	inactive	inactive	inactive	
NCCOc1cc(C(=O)Nc2cc(OCCN)c3ccccc3n2)nc(C(=O)Nc2cc(OCCN)c3ccccc3n2)c1	inactive	1.3 µM (active) and 1.66 µM (active)	2.59 µM (active) and 3.72 µM (active)	inactive										
O=C(Cc1ccc(-c2ccc(OCCN3CCOCC3)cc2)cn1)NCc1ccccc1	inactive	231 nM (active) and 93.4 nM (active)	206 nM (active) and 105 nM (active)		29.6 nM (active)		178 nM (active)		33.2 nM (active)	37.2 nM (active)	37.2 nM (active)	26.4 nM (active)	26.4 nM (active)	0.199 µM (active)
COc1cc2c(cc1OC)CN(CCc1ccc(NC(=O)c3cc(OC)c(OC)cc3NC(=O)c3cnc4ccccc4c3)cc1)CC2	inactive	inactive	inactive	inactive		-4.36% (inactive)	inactive	inactive						
CC(C)NCC(O)COc1ccc(CCOCC2CC2)cc1 (configuration not stated)	inactive	inactive	inactive	16600 nM (active)	inactive	-8.57% (inactive)	inactive		inactive	inactive	inactive	inactive	inactive	
COC(=O)Nc1nc2ccc(Sc3ccccc3)cc2[nH]1	inactive	372 nM (active)	417 nM (active)		2960 nM (active)		130 nM (active) and 316 nM (active)						2350 nM (active)	184 nM (active) and 316 nM (active)
OC[C@H]1O[C@@H](OCCc2ccc(O)cc2)[C@H](O)[C@@H](O)[C@H]1O	inactive	inactive	inactive	inactive		-16.3% (inactive)		inactive	inactive	inactive	inactive	inactive		
CCCOc1ccc2nc(NC(=O)OC)[nH]c2c1	inactive	263 nM (active)	184 nM (active) and 332 nM (active)		20.9 nM (active)		355 nM (active)		41.8 nM (active)		41.8 nM (active)			0.251 µM (active)
NCCC(O)(P(=O)(O)O)P(=O)(O)O	inactive	inactive	inactive			6.05% (inactive)								
C1COC(NC(C2CC2)C2CC2)=N1	inactive	inactive	inactive	inactive		14.7% (inactive) and 0.392% (inactive)	inactive	inactive			inactive			
O=C1NC(O)CCN1[C@@H]1O[C@H](CO)[C@H](O)[C@H]1O (some centres not stated)	inactive	inactive	inactive	20900 nM (active)	inactive	-1.6% (inactive)	inactive			inactive		inactive	inactive	
Cc1cc(C2CCCCC2)n(O)c(=O)c1	inactive	2.31 µM (active) and 4.68 µM (active)	2.59 µM (active) and 3.35 µM (active) and 3.72 µM (active)		13200 nM (active)		2000 nM (active)					13200 nM (active)	11800 nM (active)	1.3 µM (active) and 25.1 µM (active)
C[N+](C)(C)CC(=O)O	inactive	inactive	inactive	inactive	inactive	-6.24% (inactive) and 7.87% (inactive)	inactive	inactive	inactive	inactive			inactive	
CN(C)C(=O)COC(=O)Cc1ccc(OC(=O)c2ccc(N=C(N)N)cc2)cc1	inactive	inactive	inactive and 7.42 µM (active)	20900 nM (active)		3.47% (inactive) and -2% (inactive)	inactive							
CNC1CCCN(c2c(F)cc3c(=O)c(C(=O)O)cn(C4CC4)c3c2OC)C1 (configuration not stated)	inactive	inactive	inactive		inactive	2.01% (inactive) and 5.57% (inactive)	inactive	inactive	inactive	inactive	inactive	inactive	inactive	
O=c1[nH]c(=O)n([C@H]2C[C@H](O)[C@@H](CO)O2)cc1F	inactive	29.9 nM (active) and 83.3 nM (active)	105 nM (active)											3.66 µM (active) and 3.55 µM (active)
O=C(CO)N1CCC(c2[nH]nc(-c3ccc(Cl)cc3)c2-c2ccncn2)CC1	inactive	2310 nM (active)	9200 nM (active)		13200 nM (active)	-7.74% (inactive)	inactive							
NS(=O)(=O)c1cc(Cl)c(Cl)c(S(N)(=O)=O)c1	inactive	inactive	inactive	inactive			inactive		inactive	inactive	inactive			

SMILES	Potency [1]	Potency [2]	Potency [3]	Potency [4]	Potency [5]	activity (max response) [6]	Potency [7]	Potency [8]	Potency [9]	Potency [10]	Potency [11]	Potency [12]	Potency [13]	Potency [6]
COc1cccc2cc(-c3nc(C4CCC(C(=O)O)CC4)n4ncnc(N)c34)[nH]c12 (configuration not stated)	inactive	461 nM (active) and 366 nM (active)	580 nM (active) and 461 nM (active)		1180 nM (active)				296 nM (active)		590 nM (active)	590 nM (active)	935 nM (active)	
COc1c(OCCCN2CCOCC2)ccc2c3n(c(=NC(=O)c4cnc(N)nc4)nc12)CCN3	inactive	47.3 nM (active) and 53.9 nM (active)	37.6 nM (active) and 241 nM (active)				237 nM (active)						2040 nM (active)	
CC(C)(C)NCC(O)c1ccc(O)c(CO)c1 (configuration not stated)	inactive	inactive	inactive		inactive	0.289% (inactive) and -0.385% (inactive)	inactive				4180 nM (active)	inactive	inactive	
Cc1cn([C@@H]2O[C@H](CO)[C@@H](O)[C@H]2F)c(=O)[nH]c1=O	inactive	inactive	inactive		inactive	7.23% (inactive)	inactive		inactive			inactive	inactive	
CCn1cc(C(=O)O)c(=O)c2ccc(C)nc21	inactive	inactive	inactive		5900 nM (active)	13.9% (inactive)		inactive	inactive	inactive	inactive	inactive		
COc1cnc(NS(=O)(=O)c2ccc(N)cc2)nc1	inactive	1.2 nM (active)	inactive		inactive	10.3% (inactive)						inactive	inactive	
C=CC(=O)Nc1cc2c(Nc3ccc(F)c(Cl)c3)ncnc2cc1OCCCN1CCOCC1	inactive	596 nM (active) and 742 nM (active)	944 nM (active) and 742 nM (active)				1.46 µM (active) and 6.31 µM (active)	2960 nM (active)		inactive				3.55 µM (active)
CCn1cc(C(=O)O)c(=O)c2cc(F)c(N3CCNCC3)nc21	inactive	33.5 nM (active)	2660 nM (active)		inactive	4.85% (inactive)	inactive		inactive	inactive	inactive	inactive	inactive	
Cn1nnc2c(C(N)=O)ncn2c1=O	inactive	inactive	inactive	18700 nM (active)	235 nM (active)	-0.0469% (inactive) and 5.28% (inactive)	inactive					332 nM (active)		
C[C@@H](N)c1ccc(C(=O)Nc2ccnc3[nH]ccc23)cc1	inactive	4170 nM (active)	10300 nM (active)											25.1 µM (active)
Cc1[nH]c(=O)c(C#N)cc1-c1ccncc1	inactive	inactive	inactive	inactive	inactive	14.7% (inactive) and 1.4% (inactive) and -7.07% (inactive)	inactive					inactive	inactive	
CN(Cc1cnc2nc(N)nc(N)c2n1)c1ccc(C(=O)N[C@@H](CCC(=O)O)C(=O)O)cc1	inactive	10.6 nM (active) and 37.2 nM (active)	10.6 nM (active) and 46.8 nM (active)		83.3 nM (active)		13 nM (active) and 316 nM (active)		66.2 nM (active)	105 nM (active)		132 nM (active)	1050 nM (active)	18.4 nM (active) and 251 nM (active)
Nc1c2c(nc3ccccc13)CCCC2	inactive	inactive	inactive and 18.6 µM (active)		inactive	-1.99% (inactive) and -7.86% (inactive)	inactive	14800 nM (active)	inactive	inactive	inactive	inactive	inactive	
CCn1cc(C(=O)O)c(=O)c2cc(F)c(N3CCNCC3)cc21	inactive	inactive	inactive			-6.7% (inactive) and -21.8% (inactive)	inactive	inactive			3320 nM (active)			
CCN1CCCC1=O	inactive	inactive	inactive			9.62% (inactive)								
COc1cccc(OC)c1C(=O)N[C@@H]1C(=O)N2[C@@H]1SC(C)(C)[C@@H]2C(=O)O	inactive	inactive	inactive			11.1% (inactive)								
CC1(c2ccccc2)OC(C(=O)O)=CC1=O (configuration not stated)	inactive	inactive	inactive			-17.9% (inactive)								
C[C@@H]1CCNC(=O)c2cc3ccc(C(=O)Nc4nc5ccccc5n4CCCN(C)C)cc3n21	inactive	662 nM (active)	820 nM (active)											25.1 µM (active)
CCOCCn1c(C2CCN(CCc3ccc(C(C)(C)C(=O)O)cc3)CC2)nc2ccccc21	inactive	inactive	inactive			2.01% (inactive)								
